In the supplement of paper PMC11634586:
Structures can show the parent of a compound that is named as a salt. A number with no mark means an inactive call.

Each compound was assayed on NCI-H1688 (assay: inhibition of cell viability relative to untreated control (fraction); higher = stronger growth inhibition, active = 0.5 or more). Details: 30 µM; 24 h.
Protocol: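 Natural product library (TargetMol, 640 compounds) screened on NCI-H1688 SCLC cells at 30 µM for 24 h; viability by CCK-8 absorbance at 450 nm, normalised to untreated control and expressed as inhibition rate (fraction). Compounds with >50% reduction in viability were selected as hits.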

In order of rising “inhibition of cell viability” value:
1. CC(=O)O[C@H]1CC[C@H]2[C@@H]3CCC4=CC(=O)CCC4=C3C=C[C@]12C [Trenbolone acetate]  -0.43
2. COc1cccc(C=O)c1OC [o-Veratraldehyde]  -0.267
3. O=c1cccc2n1C[C@@H]1CNC[C@H]2C1 [Cytisine]  -0.243
4. O=C1C[C@@H]2OCC=C3CN4CC[C@]56c7ccccc7N1[C@H]5[C@H]2[C@H]3C[C@H]46 [Strychnine Sulfate]  -0.193
5. NCCc1c[nH]c2ccccc12 [Tryptamine]  -0.188
6. COc1cc2c(cc1OC)C13CCN4CC5=CCOC6CC(=O)N2C1C6C5CC43 (stereo not given) [Brucin]  -0.145
7. O=c1ccc2cc(O[C@@H]3O[C@H](CO)[C@@H](O)[C@H](O)[C@H]3O)c(O)cc2o1 [Esculin]  -0.139
8. CCC1=C[C@@H]2CN3CCc4c([nH]c5ccccc45)[C@@](C(=O)OC)(C2)[C@@H]13 [Catharanthine tartrate]  -0.101
9. CCC12C=CCN3CC[C@@]4(c5ccc(OC)cc5N(C)[C@H]4[C@@](O)(C(=O)OC)[C@@H]1OC(C)=O)[C@@H]32 (stereo not given in full) [Vindoline]  -0.0958
10. CCN1C[C@]2(OC(=O)c3ccccc3NC(C)=O)CC[C@H](OC)[C@@]34[C@@H]2C[C@@H]([C@@H]13)[C@@]1(O)C[C@H](OC)[C@H]2C[C@@H]4[C@]1(O)[C@H]2OC [Lappaconitine]  -0.0777
11. O=C(O)CC[N+](=O)[O-] [Bovinocidin]  -0.0746
12. CC[C@H]1CN2CC[C@H]1C[C@@H]2[C@@H](O)c1ccnc2ccc(OC)cc12 [Hydroquinidine]  -0.0507
13. CN1[C@@H]2C[C@@H](OC(=O)[C@H](CO)c3ccccc3)C[C@H]1[C@@H]1O[C@@H]12 [Scopolamine HBr]  -0.0423
14. COC1=C[C@@H]2[C@@H]3Cc4ccc(OC)c(O)c4[C@]2(CCN3C)CC1=O [Sinomenine hydrochloride]  -0.0195
15. C[C@]12CC[C@H](O)C[C@@H]1CC[C@@H]1[C@@H]2CC[C@]2(C)C(=O)CC[C@@H]12 [Epiandrosterone]  -0.0121
16. CC(=O)OCC1=C(C(=O)O)N2C(=O)[C@@H](N)[C@H]2SC1 [7-Aminocephalosporanic acid]  0.00874
17. CN1[C@@H]2C[C@@H](OC(=O)[C@H](CO)c3ccccc3)C[C@H]1[C@@H]1O[C@@H]12 [Scopolamine HBr trihydrate]  0.0269
18. CCC1=C[C@H]2CN3CCc4c([nH]c5ccccc45)[C@](C(=O)OC)(C2)[C@H]13 [Catharanthine]  0.0372
19. COc1ccc2c(c1O)-c1c(OC)c(OC)cc3c1[C@H](C2)N(C)CC3 [S-Isocorydine(+)]  0.0897
20. COc1ccc2c(c1OC)CN1CCc3cc4c(cc3C1C2)OCO4 (stereo not given) [Tetrahydroberberine THB]  0.0966
21. NCCc1c[nH]c2ccc(O)cc12 [Serotonin hydrochloride]  0.104
22. CC(C)(C)[C@]1(O)CC2OC(=O)CC23C(=O)OC2OC(=O)[C@H](O)C231 (stereo not given in full) [Bilobalide]  0.155
23. C[C@H]1C(=O)O[C@@H]2CCN3CC=C(COC(=O)[C@](C)(O)[C@]1(C)O)[C@H]23 [Monocrotaline]  0.161
24. COc1cc2c3c(c1OC)-c1ccccc1C[C@H]3N(C)CC2 [Nuciferine]  0.173
25. NCCc1ccc(O)cc1 [Tyramine]  0.176
26. C[C@]12CC[C@H]3[C@@H](CCC4=CC(=O)CC[C@@]43C)[C@@H]1CC[C@@H]2O [Testosterone]  0.182
27. COc1cc(C2OCC3C(c4cc(OC)c(O[C@@H]5O[C@H](CO)[C@@H](O)[C@H](O)[C@H]5O)c(OC)c4)OCC23)cc(OC)c1O[C@H]1O[C@@H](CO)[C@H](O)[C@@H](O)[C@@H]1O (stereo not given in full) [Eleutheroside E]  0.231
28. CN1[C@@H]2CC[C@H]1C[C@@H](OC(=O)[C@H](CO)c1ccccc1)C2 [L-Hyoscyamine]  0.305
29. COC1=C[C@]23CCCN2CCc2cc4c(cc2[C@@H]3[C@@H]1O)OCO4 [Cephalotaxine]  0.394
30. COc1cccc2c1cc([N+](=O)[O-])c1c(C(=O)O)cc3c(c12)OCO3 [Aristolochic Acid]  0.49
31. CC(=O)O[C@H]1[C@H]2[C@@H](OC(=O)Cc3ccccc3)[C@@H](C)C[C@]2(OC(C)=O)C(=O)/C(C)=C/[C@@H]2[C@H](CC[C@@]13CO3)C2(C)C [Euphorbiasteroid]  0.499

For C[C@]12CC[C@H](O)C[C@H]1CC[C@@H]1[C@@H]2CC[C@]2(C)[C@@H](c3ccc(=O)oc3)CC[C@]12O [Bufalin], the “inhibition of cell viability” value was 0.985 (active).
C/C=C(\C)C(=O)N[C@@H](c1ccccc1)[C@@H](O)C(=O)O[C@H]1C[C@@]2(O)[C@@H](OC(=O)c3ccccc3)[C@@H]3[C@]4(OC(C)=O)CO[C@@H]4C[C@H](O)[C@@]3(C)C(=O)[C@H](OC(C)=O)C(=C1C)C2(C)C [Cephalomannine] was tested, and the “inhibition of cell viability” value was 0.721 (active).
With C[C@@]12C(=O)OC(=O)[C@]1(C)[C@H]1CC[C@@H]2O1 [Cantharidin] the “inhibition of cell viability” value was 0.983 (active).
For C[C@H]1CCC/C=C/[C@@H]2C[C@H](O)C[C@H]2[C@H](O)/C=C/C(=O)O1 [Brefeldin A], the “inhibition of cell viability” value was 0.704 (active).
In the case of C[C@@H]1O[C@@H](O[C@H]2C[C@@H](O)[C@]3(CO)[C@H]4[C@H](O)C[C@]5(C)[C@@H](C6=CC(=O)OC6)CC[C@]5(O)[C@@H]4CC[C@]3(O)C2)[C@H](O)[C@H](O)[C@H]1O [Ouabain octahydrate], the “inhibition of cell viability” value is reported as 0.99 (active).
In the case of CC1=C(O)C(=O)C=C2C1=CC=C1[C@@]2(C)CC[C@@]2(C)[C@@H]3C[C@](C)(C(=O)O)CC[C@]3(C)CC[C@]12C [Celastrol], the “inhibition of cell viability” value is reported as 1 (active).
For C[C@@H]1C[C@@H]([C@H](O)CC2CC(=O)NC(=O)C2)C(=O)[C@@H](C)C1 [Actidione], the “inhibition of cell viability” value was 0.943 (active).
With CC(=O)O[C@@]12CO[C@@H]1C[C@H](O)[C@@]1(C)C(=O)[C@H](O)C3=C(C)[C@@H](OC(=O)[C@H](O)[C@@H](NC(=O)c4ccccc4)c4ccccc4)C[C@@](O)([C@@H](OC(=O)c4ccccc4)[C@H]21)C3(C)C [Deacetyltaxol] the “inhibition of cell viability” value was 0.667 (active).
CC(=O)O[C@H]1C[C@H](O[C@H]2[C@@H](O)C[C@H](O[C@H]3[C@@H](O)C[C@H](O[C@H]4CC[C@@]5(C)[C@H](CC[C@@H]6[C@@H]5C[C@@H](O)[C@]5(C)[C@@H](C7=CC(=O)OC7)CC[C@]65O)C4)O[C@@H]3C)O[C@@H]2C)O[C@H](C)[C@H]1O[C@@H]1O[C@H](CO)[C@@H](O)[C@H](O)[C@H]1O [Lanatoside C] was tested, and the “inhibition of cell viability” value was 0.994 (active).
